This passage reports composite z-score and z-score results from PubChem BioAssay.

The subject of assay [1] is XIP peptide (Xip251-270) binding. Put plainly: XIP fragment 251-270 binding compounds – biochemical, small-molecule microarray, fluorescence 635/667 nm, 0.1 µg/mL protein, primary screen (AID 1182). Particulars: fluorescent protein binding, 635 nm, higher = more signal, called active from +8 up or from −8 down.
Assay [2] relates to XIP peptide (Xip251-270). Put plainly: compounds binding XIP fragment 251-270 – biochemical, small-molecule microarray, fluorescence 635/667 nm, 0.5 µg/mL protein, primary screen (AID 1183). Particulars: fluorescence 635 nm, higher = more signal.
The nature of assay [3]: blood-stage malaria parasite viability loss – strain 3D7, DAPI fluorescence, 100 nL, primary screen (AID 1184).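 Further: parasites grown inside human red blood cells in medium with human serum.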 Particulars: P. falciparum 3D7 growth, 3 d, higher = more signal.
The target in assay [4] is Homeobox protein Hox-A13 (Mus musculus) (UniProt Q62424). Put plainly: disruptors of Hoxa13 oligonucleotide interaction – biochemical, fluorescence polarization, labeled oligonucleotide, primary screen (AID 1185). Particulars: Hoxa13:DNA binding, 15 min, higher = more signal, called active from +8 up or from −8 down. On the technique in general: In fluorescence polarisation assays a small probe gives low polarisation when free and higher when bound to something large.

Assay [5] in a line: blockers of DNA damage checkpoint Chk1 activation – imaging, HeLa, hydroxyurea, phospho-Chk1 antibody, percent positive cells, primary screen (AID 1186). Particulars: hydroxyurea-induced phospho-Chk1 immunofluorescence imaging, higher = more signal.
A short description of assay [6]: blockers of DNA damage checkpoint Chk1 activation – imaging, HeLa, hydroxyurea, phospho-Chk1 nuclear intensity, primary screen (AID 1187). Particulars: hydroxyurea-induced phospho-Chk1 immunofluorescence imaging, higher = more signal.

Calls of active or inactive are those of the source. Unless noted, how the calls were made is not given here.

Sequence of Homeobox protein Hox-A13 (Mus musculus) (Q62424 whole entry, looked up): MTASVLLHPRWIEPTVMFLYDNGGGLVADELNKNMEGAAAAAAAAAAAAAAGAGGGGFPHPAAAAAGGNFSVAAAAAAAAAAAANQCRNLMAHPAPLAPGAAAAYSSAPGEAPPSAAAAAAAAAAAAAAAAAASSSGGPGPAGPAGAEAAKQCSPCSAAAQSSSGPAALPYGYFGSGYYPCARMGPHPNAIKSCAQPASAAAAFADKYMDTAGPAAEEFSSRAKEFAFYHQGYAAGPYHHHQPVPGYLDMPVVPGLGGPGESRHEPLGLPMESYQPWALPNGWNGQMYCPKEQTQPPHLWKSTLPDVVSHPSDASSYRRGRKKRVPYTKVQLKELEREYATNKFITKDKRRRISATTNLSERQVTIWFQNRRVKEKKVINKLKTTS

As for `COc1cc(Cc2cc3c(c(-c4ccccc4)n2)[Si](C(C)C)(C(C)C)OC3)cc(OC)c1OC`, the composite z-score in assay [1] is -0.166 (inactive); in assay [2], -1.01. The z-score was -0.822 in assay [3], -0.497 (inactive) in assay [4], -0.628 (inactive) in assay [5] and -0.317 (inactive) in assay [6].
As for `COCCOC(=O)N1C(=O)[C@@]2(c3cc(C#CC4=CCCCC4)ccc31)[C@H](C(=O)N1CCCCCCC1)[C@H]1C(=O)O[C@H](c3ccccc3)[C@H](c3ccccc3)N1[C@@H]2c1ccccc1OCCO`, the composite z-score in assay [1] is 0.502 (inactive); in assay [2] it was 0.712. Moreover, the z-score in assay [3] was -2.04; in assay [4], 3.21 (inactive); in assay [5], -0.245 (inactive); in assay [6], -0.178 (inactive).
On to `CC1(C)OB(/C=C\CC(OC(=O)c2ccncc2)c2ccccc2)OC1(C)C` (centres undefined), for which the composite z-score was 0.258 (inactive) in assay [1] and 0.478 in assay [2]. Also, the z-score in assay [3] was 0.78; in assay [4], -3.16 (inactive); in assay [5], 0.301 (inactive); in assay [6], 0.415 (inactive).
In the case of `COC(=O)Cn1c(C(=O)N(C)C)cc2c1C[C@H]1CN(C(=O)c3ccccc3)[C@@](Cc3ccccc3)(C(=O)OC)[C@@H]21`, the values for the composite z-score in assay [1] and in assay [2] were -0.0872 (inactive) and 0.661, respectively. Further, the z-score was 0.645 in assay [3], -4.29 (inactive) in assay [4], -0.12 (inactive) in assay [5] and 0.286 (inactive) in assay [6].
`COCCOC(=O)N1C(=O)[C@@]2(c3cc(C#CCCO)ccc31)[C@H](C(=O)N1CCN(c3ncccn3)CC1)[C@H]1C(=O)O[C@H](c3ccccc3)[C@H](c3ccccc3)N1[C@@H]2c1ccc(OCCO)cc1`: the results for the composite z-score in assay [1] and in assay [2] were 0.472 (inactive) and 0.838, respectively. In addition, the z-score in assay [3] was -2.04; in assay [4], 0.211 (inactive); in assay [5], -0.0621 (inactive); in assay [6], -0.0646 (inactive).
For `COc1ccc(C(=O)Nc2cccc(CN3C(=O)[C@]4(O[C@H](CC(=O)N(CCO)Cc5ccccc5)[C@@H]([Si](C)(C)c5ccc(OC)cc5)[C@@H]4C)c4ccccc43)c2)cc1`, the composite z-score was 0.256 (inactive) in assay [1] and 0.572 in assay [2]. Further, the z-score in assay [3] was -2.49; in assay [4] it was -0.179 (inactive); in assay [5], -0.571 (inactive); in assay [6], 0.0153 (inactive).
For the molecule `C=CC[C@H](O)c1ccc(O)c2ccccc12`, the composite z-score is 0.0693 (inactive) in assay [1] and 0.512 in assay [2]. The z-score in assay [3] is -1.36; in assay [4], -2.1 (inactive); in assay [5] it was 0.835 (inactive); in assay [6] it was 1.01 (inactive).
On to `C=CCNC(=O)[C@@H]1[C@H]2C(=O)O[C@H](c3ccccc3)[C@H](c3ccccc3)N2[C@H](c2ccc(O)cc2)[C@@]12C(=O)N(C(=O)OCCOC)c1ccc(C#CCC(C(=O)OC)C(=O)OC)cc12`, for which the composite z-score in assay [1] was 0.891 (inactive); in assay [2], 0.756. The z-score was -1.7 in assay [3], -1.28 (inactive) in assay [4], -0.0611 (inactive) in assay [5] and -0.187 (inactive) in assay [6].
With `COc1ccc(NN2C(C(O)c3ccccc3)C=CC3C(=O)N(C4CCCCC4)C(=O)C32)cc1` (centres undefined), the composite z-score in assay [1] was 0.387 (inactive); in assay [2] it was 0.745. For the same molecule, the z-score in assay [3] is -1.08; in assay [4], -4.8 (inactive); in assay [5] it was 0.329 (inactive); in assay [6], 0.711 (inactive).
For `C=CC[C@]12N=C(c3ccc(OCCCO)cc3)O[C@H]1c1ccccc1N(CCC)C2=O`, the composite z-score is -0.0641 (inactive) in assay [1] and 0.842 in assay [2]. Besides, the z-score is -2.33 in assay [3], -4.5 (inactive) in assay [4], -0.206 (inactive) in assay [5] and -0.234 (inactive) in assay [6].
On to `C[N+](C)(C)CCCC[C@@H]1NC(=O)[C@H]2C[C@@H](C(=O)NCCCCCN)[C@@H](c3ccc(O)cc3)N2C1=O`, for which the composite z-score in assay [1] was 0.528 (inactive); in assay [2], 0.69. Moreover, the z-score in assay [3] was 0.435; in assay [4], -1.12 (inactive); in assay [5] it was 0.932 (inactive); in assay [6], 0.79 (inactive).
As to `C=C(CCCC)/C(=C/C[C@@H](OC(C)=O)c1cccc(OCCO)c1)c1cc(C(=O)OC)ccc1OC`, the composite z-score in assay [1] was -0.234 (inactive); in assay [2] it was 0.826. The z-score in assay [3] was -3.06; in assay [4], -5.01 (inactive); in assay [5], 0.496 (inactive); in assay [6] it was 0.331 (inactive).
As for `CN1C(=O)C2C(C1=O)C1C=C(CCCO)C2C(C2CC2)N1C` (centres undefined), the composite z-score was 0.58 (inactive) in assay [1] and 0.591 in assay [2]. Further, the z-score in assay [3] is 0.119; in assay [4] it was -6.6 (inactive); in assay [5], -0.0182 (inactive); in assay [6] it was 0.162 (inactive).
With `C=CCNC(=O)[C@H]1[C@@H]2C(=O)O[C@@H](c3ccccc3)[C@@H](c3ccccc3)N2[C@@H](c2ccc(O)cc2)[C@]12C(=O)Nc1ccc(C#CCC(C(=O)OC)C(=O)OC)cc12`, the composite z-score in assay [1] is 0.835 (inactive); in assay [2], 0.764. In addition, the z-score in assay [3] was -0.214; in assay [4], -2.88 (inactive); in assay [5], 0.0976 (inactive); in assay [6], 0.543 (inactive).
